This note sets out measurements from PMC12820563, “FoxP3 forms a head-to-head dimer in vivo and stabilizes its multimerization on adjacent microsatellites”.

Whole data set: some 16,000 sequences, median “rpm ratio (pull-down/input)” near 0.94, cut for the highest 2% near 1.7. What follows is part of a selection rich in the highest values, with near analogues and random picks from the rest.

In this test the target is T1, MBP-FoxP1dN (Mus musculus, UniProt P58462 326-579).
T1 sequence: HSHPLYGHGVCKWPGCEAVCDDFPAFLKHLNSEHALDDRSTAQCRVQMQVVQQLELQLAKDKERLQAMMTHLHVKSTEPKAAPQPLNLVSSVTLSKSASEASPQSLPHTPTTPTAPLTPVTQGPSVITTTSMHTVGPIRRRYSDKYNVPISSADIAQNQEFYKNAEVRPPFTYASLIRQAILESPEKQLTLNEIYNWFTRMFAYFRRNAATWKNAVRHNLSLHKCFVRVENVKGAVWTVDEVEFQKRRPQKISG
Description: PD-seq (MBP pull-down with sequencing); 20 mM Tris-HCl pH 7.5, 100 mM NaCl, 1.5 mM MgCl2, 0.4 uM protein, 0.1 uM dsDNA library, 30 min, room temperature, amylose pull-down; high values mean tight binding. The note with it: protein: recombinant; tags: His6-MBP; chain copies: 2; dsDNA, one strand shown. In a few lines: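 Binding is reads-per-million enrichment of pull-down over input, with replicates pooled. It comes from 30 min room-temperature incubation in Tris pH 7.5 buffer with NaCl and MgCl2 of 0.4 µM His6-MBP-tagged, N-terminally truncated mouse FoxP3 or FoxP1 fragment from E. coli with 0.1 µM Klenow-filled degenerate double-stranded DNA library, followed by amylose resin capture, three washes and Illumina sequencing of the released DNA.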
As to “GATGATTGTTCTCCCAGCTGATGAATTTGTAAGATCGAGTAAACAAATTTTCCTAATCTTTCTGTTCAAGCGCCATCTAC”, the binding signal is 1.09 RPM ratio (pull-down/input).

Consider “GATGATTGTTCTCCCAGCTGATGAATTTCCGAGATCGAGTAAACAAATTTTCCTAATCTTTCTGTTCAAGCGCCATCTAC”, for which the binding signal is 0.797 RPM ratio (pull-down/input).

On to “GATGATTGTTCTCCCAGCTGATGAATTAGTGTTGTCGAGTAAACAAATTTTCCTAATCTTTCTGTTCAAGCGCCATCTAC”, for which the binding signal is 2.53 RPM ratio (pull-down/input). The same measure for “GATGATTGTTCTCCCAGCTGATGAATTGCAAATATCGAGTAAACAAATTTTCCTAATCTTTCTGTTCAAGCGCCATCTAC”: 1.85 RPM ratio (pull-down/input).

Regarding “GATGATTGTTCTCCCAGCTGATGAATTATCCATTTCGAGTAAACAAATTTTCCTAATCTTTCTGTTCAAGCGCCATCTAC”, the binding signal is 0.915 RPM ratio (pull-down/input). To “GATGATTGTTCTCCCAGCTGATGAATTAGTACTGTCGAGTAAACAAATTTTCCTAATCTTTCTGTTCAAGCGCCATCTAC” belongs 1 RPM ratio (pull-down/input).

“GATGATTGTTCTCCCAGCTGATGAATTGTGTACATCGAGTAAACAAATTTTCCTAATCTTTCTGTTCAAGCGCCATCTAC”: the binding signal was 2 RPM ratio (pull-down/input). To “GATGATTGTTCTCCCAGCTGATGAATTAGACCTTTCGAGTAAACAAATTTTCCTAATCTTTCTGTTCAAGCGCCATCTAC” belongs 0.881 RPM ratio (pull-down/input); to “GATGATTGTTCTCCCAGCTGATGAATTATATCTGTCGAGTAAACAAATTTTCCTAATCTTTCTGTTCAAGCGCCATCTAC”, 1.08 RPM ratio (pull-down/input).

For “GATGATTGTTCTCCCAGCTGATGAATTTTCTTTGTCGAGTAAACAAATTTTCCTAATCTTTCTGTTCAAGCGCCATCTAC”, the binding signal is 1.11 RPM ratio (pull-down/input). For “GATGATTGTTCTCCCAGCTGATGAATTAACAGTTTCGAGTAAACAAATTTTCCTAATCTTTCTGTTCAAGCGCCATCTAC”, the binding signal is 1.09 RPM ratio (pull-down/input). “GATGATTGTTCTCCCAGCTGATGAATTTACGATCTCGAGTAAACAAATTTTCCTAATCTTTCTGTTCAAGCGCCATCTAC”: the binding signal is 1.15 RPM ratio (pull-down/input). The same measure for “GATGATTGTTCTCCCAGCTGATGAATTGTTTACTTCGAGTAAACAAATTTTCCTAATCTTTCTGTTCAAGCGCCATCTAC”: 2.82 RPM ratio (pull-down/input); for “GATGATTGTTCTCCCAGCTGATGAATTATACCTCTCGAGTAAACAAATTTTCCTAATCTTTCTGTTCAAGCGCCATCTAC”: 0.896 RPM ratio (pull-down/input). The same measure for “GATGATTGTTCTCCCAGCTGATGAATTATCTGTCTCGAGTAAACAAATTTTCCTAATCTTTCTGTTCAAGCGCCATCTAC”: 0.945 RPM ratio (pull-down/input); for “GATGATTGTTCTCCCAGCTGATGAATTGTCACCCTCGAGTAAACAAATTTTCCTAATCTTTCTGTTCAAGCGCCATCTAC”: 1 RPM ratio (pull-down/input); for “GATGATTGTTCTCCCAGCTGATGAATTCTTTTTATCGAGTAAACAAATTTTCCTAATCTTTCTGTTCAAGCGCCATCTAC”: 1 RPM ratio (pull-down/input).

As for “GATGATTGTTCTCCCAGCTGATGAATTATCGTCGTCGAGTAAACAAATTTTCCTAATCTTTCTGTTCAAGCGCCATCTAC”, the binding signal was 0.884 RPM ratio (pull-down/input).
